# ChEMBL document CHEMBL1961873, “Compounds: GSK PKIS; Assays: Nanosyn kinase panel” (2012)
# Key:
# [1] = target: T1, Mitogen-activated protein kinase 12 (Homo sapiens) (UniProt P53778); settings: at 1 µM;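 further: values are averaged p38gamma kinase inhibition readings, compounds tested at 1 µM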
# T1 sequence (whole entry): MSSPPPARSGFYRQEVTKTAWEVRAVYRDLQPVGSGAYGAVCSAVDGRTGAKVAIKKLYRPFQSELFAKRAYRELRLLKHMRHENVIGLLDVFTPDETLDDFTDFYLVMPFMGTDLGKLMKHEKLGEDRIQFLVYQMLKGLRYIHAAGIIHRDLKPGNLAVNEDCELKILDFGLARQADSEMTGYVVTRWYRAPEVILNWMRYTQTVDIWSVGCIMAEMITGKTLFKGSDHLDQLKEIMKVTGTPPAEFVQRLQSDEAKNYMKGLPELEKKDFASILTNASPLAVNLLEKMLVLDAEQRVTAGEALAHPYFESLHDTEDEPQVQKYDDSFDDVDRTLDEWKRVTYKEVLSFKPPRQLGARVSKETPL
# [2] = target: SRSF protein kinase 1 (Homo sapiens) (UniProt Q96SB4); settings: at 0.1 µM
# SRSF protein kinase 1 (Homo sapiens), sequence (Q96SB4 whole entry, canonical isoform): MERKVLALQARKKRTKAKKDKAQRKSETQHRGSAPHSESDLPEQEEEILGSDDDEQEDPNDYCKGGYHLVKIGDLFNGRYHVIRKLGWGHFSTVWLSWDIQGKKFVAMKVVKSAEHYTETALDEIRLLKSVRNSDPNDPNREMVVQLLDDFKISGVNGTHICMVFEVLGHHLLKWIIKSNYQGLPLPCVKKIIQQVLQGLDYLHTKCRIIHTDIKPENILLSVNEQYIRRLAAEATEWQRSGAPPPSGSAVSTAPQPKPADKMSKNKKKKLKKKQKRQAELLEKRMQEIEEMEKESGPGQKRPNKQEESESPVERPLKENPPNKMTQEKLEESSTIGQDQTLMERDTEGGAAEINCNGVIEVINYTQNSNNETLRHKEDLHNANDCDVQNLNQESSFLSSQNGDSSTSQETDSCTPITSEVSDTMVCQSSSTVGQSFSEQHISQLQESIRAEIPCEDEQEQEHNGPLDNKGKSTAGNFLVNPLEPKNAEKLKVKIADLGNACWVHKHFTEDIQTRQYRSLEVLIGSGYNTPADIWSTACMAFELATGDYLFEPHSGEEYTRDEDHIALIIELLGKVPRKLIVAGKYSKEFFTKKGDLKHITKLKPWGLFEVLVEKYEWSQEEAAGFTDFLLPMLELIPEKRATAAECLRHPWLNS
# [3] = target: SRSF protein kinase 1 (Homo sapiens) (UniProt Q96SB4); settings: at 1 µM
# [4] = target: Phosphatidylinositol 4,5-bisphosphate 3-kinase catalytic subunit alpha isoform (Homo sapiens) (UniProt P42336); settings: at 0.1 µM
# Phosphatidylinositol 4,5-bisphosphate 3-kinase catalytic subunit alpha isoform (Homo sapiens), sequence (P42336 whole entry, canonical isoform): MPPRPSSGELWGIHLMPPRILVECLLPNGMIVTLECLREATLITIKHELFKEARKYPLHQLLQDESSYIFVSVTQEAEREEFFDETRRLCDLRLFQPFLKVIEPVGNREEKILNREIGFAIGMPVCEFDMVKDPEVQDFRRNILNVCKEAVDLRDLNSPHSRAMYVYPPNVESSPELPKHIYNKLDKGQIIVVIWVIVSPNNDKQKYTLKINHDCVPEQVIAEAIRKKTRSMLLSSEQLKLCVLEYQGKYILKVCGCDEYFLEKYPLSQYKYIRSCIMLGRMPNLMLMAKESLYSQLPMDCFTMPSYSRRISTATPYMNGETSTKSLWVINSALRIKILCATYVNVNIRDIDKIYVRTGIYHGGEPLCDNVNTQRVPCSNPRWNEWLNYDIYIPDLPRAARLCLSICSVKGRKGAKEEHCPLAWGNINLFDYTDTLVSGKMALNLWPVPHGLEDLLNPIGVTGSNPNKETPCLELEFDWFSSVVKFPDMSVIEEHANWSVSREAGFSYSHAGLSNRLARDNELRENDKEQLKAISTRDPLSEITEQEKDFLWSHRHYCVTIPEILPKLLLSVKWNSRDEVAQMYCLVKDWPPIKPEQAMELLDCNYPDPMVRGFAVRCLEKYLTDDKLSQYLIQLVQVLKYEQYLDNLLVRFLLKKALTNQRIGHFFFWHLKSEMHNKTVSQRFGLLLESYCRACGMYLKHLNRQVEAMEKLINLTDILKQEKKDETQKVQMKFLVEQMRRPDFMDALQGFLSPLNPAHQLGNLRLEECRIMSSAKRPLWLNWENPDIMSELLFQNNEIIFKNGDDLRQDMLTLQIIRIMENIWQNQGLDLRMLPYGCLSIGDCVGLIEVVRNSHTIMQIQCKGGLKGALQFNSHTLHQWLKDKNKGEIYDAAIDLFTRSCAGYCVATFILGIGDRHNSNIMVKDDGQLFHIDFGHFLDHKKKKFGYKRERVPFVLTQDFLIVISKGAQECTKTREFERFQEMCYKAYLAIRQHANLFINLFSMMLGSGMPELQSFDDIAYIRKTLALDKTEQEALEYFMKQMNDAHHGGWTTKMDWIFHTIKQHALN
# [5] = target: Phosphatidylinositol 4,5-bisphosphate 3-kinase catalytic subunit alpha isoform (Homo sapiens) (UniProt P42336); settings: at 1 µM
# [6] = target: T2, Phosphatidylinositol 4,5-bisphosphate 3-kinase catalytic subunit delta isoform (Homo sapiens) (UniProt O00329); settings: at 0.1 µM
# T2 sequence (whole entry): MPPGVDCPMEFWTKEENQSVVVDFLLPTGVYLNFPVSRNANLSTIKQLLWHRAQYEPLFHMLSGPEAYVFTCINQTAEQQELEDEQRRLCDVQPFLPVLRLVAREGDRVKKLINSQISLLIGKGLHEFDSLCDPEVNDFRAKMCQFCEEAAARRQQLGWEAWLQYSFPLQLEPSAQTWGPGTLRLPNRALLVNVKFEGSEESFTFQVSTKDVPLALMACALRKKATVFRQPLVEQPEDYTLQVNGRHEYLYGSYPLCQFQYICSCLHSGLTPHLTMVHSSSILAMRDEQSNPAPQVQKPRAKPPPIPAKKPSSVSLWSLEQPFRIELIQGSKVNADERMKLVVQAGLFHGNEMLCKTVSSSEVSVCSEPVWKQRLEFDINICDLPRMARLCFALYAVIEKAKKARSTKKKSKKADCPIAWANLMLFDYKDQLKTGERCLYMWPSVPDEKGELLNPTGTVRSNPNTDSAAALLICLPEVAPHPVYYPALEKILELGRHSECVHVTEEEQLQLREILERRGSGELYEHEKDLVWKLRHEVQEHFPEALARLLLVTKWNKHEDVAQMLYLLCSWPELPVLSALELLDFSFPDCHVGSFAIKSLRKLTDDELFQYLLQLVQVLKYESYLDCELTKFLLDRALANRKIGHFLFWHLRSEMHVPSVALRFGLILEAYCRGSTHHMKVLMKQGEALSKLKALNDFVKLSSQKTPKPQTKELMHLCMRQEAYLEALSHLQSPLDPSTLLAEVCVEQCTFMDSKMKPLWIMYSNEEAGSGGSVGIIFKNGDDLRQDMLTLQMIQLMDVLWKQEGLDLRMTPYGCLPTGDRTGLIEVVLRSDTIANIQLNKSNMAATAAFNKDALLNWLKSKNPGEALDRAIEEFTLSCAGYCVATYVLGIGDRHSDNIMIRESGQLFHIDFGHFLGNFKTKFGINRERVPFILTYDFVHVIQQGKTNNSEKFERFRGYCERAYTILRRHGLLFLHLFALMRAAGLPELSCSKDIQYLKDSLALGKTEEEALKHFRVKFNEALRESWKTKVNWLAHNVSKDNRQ
# [7] = target: T2, Phosphatidylinositol 4,5-bisphosphate 3-kinase catalytic subunit delta isoform (Homo sapiens); settings: at 1 µM
# [8] = target: Phosphatidylinositol 4-kinase beta (Homo sapiens) (UniProt Q9UBF8); settings: at 0.1 µM
# Phosphatidylinositol 4-kinase beta (Homo sapiens), sequence (Q9UBF8 2-816 limits assumed): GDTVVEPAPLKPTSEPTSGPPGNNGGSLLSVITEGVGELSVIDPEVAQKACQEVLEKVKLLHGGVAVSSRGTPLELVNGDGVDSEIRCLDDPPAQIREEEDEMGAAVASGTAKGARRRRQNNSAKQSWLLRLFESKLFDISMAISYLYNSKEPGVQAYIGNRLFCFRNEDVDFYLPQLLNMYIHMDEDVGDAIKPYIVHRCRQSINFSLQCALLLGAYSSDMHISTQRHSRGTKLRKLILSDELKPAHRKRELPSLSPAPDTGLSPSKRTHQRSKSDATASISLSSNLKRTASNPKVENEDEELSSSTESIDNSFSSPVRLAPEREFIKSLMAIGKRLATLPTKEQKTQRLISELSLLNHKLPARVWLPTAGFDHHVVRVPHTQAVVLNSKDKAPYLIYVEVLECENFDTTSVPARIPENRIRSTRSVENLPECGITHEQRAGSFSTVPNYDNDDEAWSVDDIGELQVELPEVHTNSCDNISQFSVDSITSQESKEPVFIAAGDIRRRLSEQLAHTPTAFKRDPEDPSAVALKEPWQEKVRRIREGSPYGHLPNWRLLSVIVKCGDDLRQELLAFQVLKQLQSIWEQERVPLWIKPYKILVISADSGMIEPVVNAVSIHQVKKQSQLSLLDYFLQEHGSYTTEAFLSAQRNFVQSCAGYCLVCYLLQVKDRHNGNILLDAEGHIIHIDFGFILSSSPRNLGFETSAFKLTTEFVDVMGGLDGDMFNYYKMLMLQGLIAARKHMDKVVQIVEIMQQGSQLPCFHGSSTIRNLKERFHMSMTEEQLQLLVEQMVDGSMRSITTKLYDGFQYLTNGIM
# [9] = target: Phosphatidylinositol 4-kinase beta (Homo sapiens) (UniProt Q9UBF8); settings: at 1 µM
# [10] = target: Sphingosine kinase 1 (Homo sapiens) (UniProt Q9NYA1); settings: at 0.1 µM
# Sphingosine kinase 1 (Homo sapiens), sequence (Q9NYA1 whole entry): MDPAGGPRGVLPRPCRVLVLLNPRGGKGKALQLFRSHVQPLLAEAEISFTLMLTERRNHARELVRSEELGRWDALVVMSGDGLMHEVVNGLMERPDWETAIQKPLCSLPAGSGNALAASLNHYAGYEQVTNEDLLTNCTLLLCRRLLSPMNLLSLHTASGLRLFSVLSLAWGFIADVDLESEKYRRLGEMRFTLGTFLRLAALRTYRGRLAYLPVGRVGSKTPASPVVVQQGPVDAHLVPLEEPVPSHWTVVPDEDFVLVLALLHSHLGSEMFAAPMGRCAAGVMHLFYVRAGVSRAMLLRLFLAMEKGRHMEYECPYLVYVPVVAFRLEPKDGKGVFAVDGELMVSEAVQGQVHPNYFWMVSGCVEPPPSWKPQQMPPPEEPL
# [11] = target: Sphingosine kinase 1 (Homo sapiens) (UniProt Q9NYA1); settings: at 1 µM
# [12] = target: T3, Sphingosine kinase 2 (Homo sapiens) (UniProt Q9NRA0); settings: at 0.1 µM
# T3 sequence (whole entry): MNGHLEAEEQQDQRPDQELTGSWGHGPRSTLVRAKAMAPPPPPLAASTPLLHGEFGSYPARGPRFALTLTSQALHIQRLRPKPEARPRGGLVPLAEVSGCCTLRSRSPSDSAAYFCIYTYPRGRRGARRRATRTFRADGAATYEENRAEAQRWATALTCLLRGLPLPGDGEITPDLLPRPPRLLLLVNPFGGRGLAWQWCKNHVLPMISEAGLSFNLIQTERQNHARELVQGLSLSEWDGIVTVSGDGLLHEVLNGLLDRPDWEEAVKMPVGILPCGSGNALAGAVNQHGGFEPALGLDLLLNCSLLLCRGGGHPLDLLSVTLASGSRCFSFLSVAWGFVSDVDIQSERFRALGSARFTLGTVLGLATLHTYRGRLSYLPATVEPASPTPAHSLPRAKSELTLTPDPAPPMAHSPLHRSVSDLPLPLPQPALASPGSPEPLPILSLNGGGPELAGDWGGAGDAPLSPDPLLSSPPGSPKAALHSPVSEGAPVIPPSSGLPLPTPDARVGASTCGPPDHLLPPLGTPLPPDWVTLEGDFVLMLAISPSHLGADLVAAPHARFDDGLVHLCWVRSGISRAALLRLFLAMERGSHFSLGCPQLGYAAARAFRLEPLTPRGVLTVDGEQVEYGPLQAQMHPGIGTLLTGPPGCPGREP
# [13] = target: T3, Sphingosine kinase 2 (Homo sapiens); settings: at 1 µM
# [14] = target: Casein kinase II subunit alpha (Homo sapiens) (UniProt P68400); settings: at 0.1 µM
# Casein kinase II subunit alpha (Homo sapiens), sequence (P68400 whole entry, looked up): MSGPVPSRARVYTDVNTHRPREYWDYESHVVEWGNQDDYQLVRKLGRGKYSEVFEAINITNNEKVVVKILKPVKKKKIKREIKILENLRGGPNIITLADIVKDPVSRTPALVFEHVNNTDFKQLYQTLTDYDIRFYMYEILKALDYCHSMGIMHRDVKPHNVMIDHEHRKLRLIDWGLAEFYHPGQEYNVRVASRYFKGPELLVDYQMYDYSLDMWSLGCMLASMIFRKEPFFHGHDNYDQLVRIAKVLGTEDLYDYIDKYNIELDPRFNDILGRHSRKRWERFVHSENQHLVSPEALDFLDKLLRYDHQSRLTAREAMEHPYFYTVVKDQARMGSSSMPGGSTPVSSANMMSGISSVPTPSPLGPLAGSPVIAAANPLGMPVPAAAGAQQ
# [15] = target: Casein kinase II subunit alpha (Homo sapiens) (UniProt P68400); settings: at 1 µM
# [16] = target: T4, Inhibitor of nuclear factor kappa-B kinase subunit alpha (Homo sapiens) (UniProt O15111); settings: at 0.1 µM
# T4 sequence (whole entry): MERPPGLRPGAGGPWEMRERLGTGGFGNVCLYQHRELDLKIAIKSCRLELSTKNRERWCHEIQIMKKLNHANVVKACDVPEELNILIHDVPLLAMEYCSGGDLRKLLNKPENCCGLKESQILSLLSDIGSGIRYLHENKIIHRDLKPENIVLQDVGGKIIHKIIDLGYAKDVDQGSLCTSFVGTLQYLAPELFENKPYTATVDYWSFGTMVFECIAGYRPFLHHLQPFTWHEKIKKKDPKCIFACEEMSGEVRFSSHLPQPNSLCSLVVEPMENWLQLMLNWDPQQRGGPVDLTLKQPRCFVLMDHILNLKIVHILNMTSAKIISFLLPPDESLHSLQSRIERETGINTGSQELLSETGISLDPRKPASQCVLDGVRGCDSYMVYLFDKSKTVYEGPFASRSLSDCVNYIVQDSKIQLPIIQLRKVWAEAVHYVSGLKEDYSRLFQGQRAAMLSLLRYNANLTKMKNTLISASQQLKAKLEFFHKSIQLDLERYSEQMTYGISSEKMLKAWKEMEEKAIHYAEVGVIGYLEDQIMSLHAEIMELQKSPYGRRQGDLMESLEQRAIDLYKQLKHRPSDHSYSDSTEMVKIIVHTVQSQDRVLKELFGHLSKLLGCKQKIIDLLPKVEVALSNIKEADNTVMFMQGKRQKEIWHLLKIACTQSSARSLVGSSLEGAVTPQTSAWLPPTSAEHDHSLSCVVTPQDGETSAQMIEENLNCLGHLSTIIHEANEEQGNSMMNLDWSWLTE
# [17] = target: T4, Inhibitor of nuclear factor kappa-B kinase subunit alpha (Homo sapiens); settings: at 1 µM
# [18] = target: T5, Inhibitor of nuclear factor kappa-B kinase subunit beta (Homo sapiens) (UniProt O14920); settings: at 0.1 µM
# T5 sequence (whole entry): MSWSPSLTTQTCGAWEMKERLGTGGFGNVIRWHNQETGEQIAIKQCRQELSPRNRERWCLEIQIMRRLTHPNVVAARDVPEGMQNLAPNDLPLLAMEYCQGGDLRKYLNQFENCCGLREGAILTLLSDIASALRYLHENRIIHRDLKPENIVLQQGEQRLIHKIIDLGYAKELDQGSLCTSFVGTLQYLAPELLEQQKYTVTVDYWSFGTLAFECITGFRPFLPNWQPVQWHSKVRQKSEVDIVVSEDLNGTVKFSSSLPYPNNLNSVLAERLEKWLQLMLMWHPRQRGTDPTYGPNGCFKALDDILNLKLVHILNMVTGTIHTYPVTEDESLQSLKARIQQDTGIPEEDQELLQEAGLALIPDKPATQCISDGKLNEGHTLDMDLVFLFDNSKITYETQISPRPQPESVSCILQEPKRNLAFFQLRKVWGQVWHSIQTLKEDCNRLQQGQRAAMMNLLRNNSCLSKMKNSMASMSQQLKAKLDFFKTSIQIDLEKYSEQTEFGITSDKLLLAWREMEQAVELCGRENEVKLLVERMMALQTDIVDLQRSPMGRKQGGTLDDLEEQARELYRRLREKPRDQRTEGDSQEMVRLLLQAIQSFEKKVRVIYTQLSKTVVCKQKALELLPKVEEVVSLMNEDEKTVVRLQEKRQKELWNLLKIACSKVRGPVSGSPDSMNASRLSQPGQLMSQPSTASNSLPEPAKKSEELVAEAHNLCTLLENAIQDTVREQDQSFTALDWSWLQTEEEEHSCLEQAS
# [19] = target: T5, Inhibitor of nuclear factor kappa-B kinase subunit beta (Homo sapiens); settings: at 1 µM
# [20] = target: T6, Inhibitor of nuclear factor kappa-B kinase subunit epsilon (Homo sapiens) (UniProt Q14164); settings: at 0.1 µM;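 further: mean inhibition of IKKε reported, from the GSK PKIS dataset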
# T6 sequence (whole entry): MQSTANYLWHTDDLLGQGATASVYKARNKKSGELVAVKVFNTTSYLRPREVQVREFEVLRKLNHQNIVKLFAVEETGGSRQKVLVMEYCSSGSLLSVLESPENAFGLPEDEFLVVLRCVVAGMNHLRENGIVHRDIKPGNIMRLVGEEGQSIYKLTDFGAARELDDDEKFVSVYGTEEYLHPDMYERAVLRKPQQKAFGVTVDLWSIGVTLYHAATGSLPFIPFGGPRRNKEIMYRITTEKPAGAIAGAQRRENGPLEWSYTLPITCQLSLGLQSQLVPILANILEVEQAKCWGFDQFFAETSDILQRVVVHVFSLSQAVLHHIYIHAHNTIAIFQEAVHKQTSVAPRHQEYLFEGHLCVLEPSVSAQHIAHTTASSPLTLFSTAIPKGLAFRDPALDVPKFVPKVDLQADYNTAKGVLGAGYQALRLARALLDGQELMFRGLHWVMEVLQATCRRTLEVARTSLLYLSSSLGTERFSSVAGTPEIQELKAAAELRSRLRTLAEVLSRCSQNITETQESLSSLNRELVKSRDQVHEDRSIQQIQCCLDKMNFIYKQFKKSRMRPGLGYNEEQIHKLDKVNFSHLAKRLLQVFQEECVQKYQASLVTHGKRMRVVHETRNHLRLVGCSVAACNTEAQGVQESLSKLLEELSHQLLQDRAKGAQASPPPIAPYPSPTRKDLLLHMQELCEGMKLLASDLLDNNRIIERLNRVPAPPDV
Compound,inhibition [1],inhibition [2],inhibition [3],inhibition [4],inhibition [5],inhibition [6],inhibition [7],inhibition [8],inhibition [9],inhibition [10],inhibition [11],inhibition [12],inhibition [13],inhibition [14],inhibition [15],inhibition [16],inhibition [17],inhibition [18],inhibition [19],inhibition [20]
O=C1Nc2ccc(-c3cccnc3)cc2C1=Cc1cc(Br)c(O)c(Br)c1,2.31%,-1.92%,-2.45%,11.3%,55.5%,-8.03%,-3.91%,35.2%,77.7%,5.72%,-0.37%,0.41%,-1.79%,4.96%,14.5%,5.26%,7.66%,4.92%,2.14%,3.51%
N#Cc1cccc(Nc2nccc(-c3cnn4ncccc34)n2)c1,26.4%,0.8%,23%,6.65%,23.3%,3.45%,21.2%,-5.91%,14.8%,-0.07%,-1.39%,0%,-6.48%,20.4%,63.9%,9.53%,31%,7.83%,20.5%,7.68%
O=S(=O)(CCOCc1ccc(-c2ccc3ncnc(Nc4ccc(OCc5cccc(F)c5)c(Cl)c4)c3c2)o1)c1ccccc1,4.2%,-2.76%,-1.54%,1.05%,12.9%,0.99%,10.1%,0.56%,0.4%,1.08%,1.2%,0.14%,14.2%,1.35%,4.52%,1.54%,4.26%,-0.1%,0.7%,1.59%
Cc1ccc(Nc2ccnc(Nc3cccc(C(N)=O)c3)n2)cc1O,1.74%,-1.01%,1.41%,1.78%,3.39%,2.88%,9.7%,3.13%,1.94%,0.79%,-3.44%,0.84%,0.08%,4.12%,10.5%,4.77%,9.75%,7.9%,26.8%,11.4%
